# Source: PubChem BioAssay
# A number with no mark means an inactive call. For some assays here: Measured potencies and affinities stand elsewhere. Calls of active or inactive are those of the source. Unless noted, how the calls were made is not given here.
# What was measured:
# [1] = antimalarial activity against Dd2 strain (AID 2302;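 active means growth inhibition above 50% at the single 2 µM test dose, taken to imply half-maximal potency below 2 µM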;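 further: 0% = DMSO untreated growth and 100% = chloroquine plus artemisinin killed control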); settings: P. falciparum Dd2 in RBCs, LDH growth readout, 72 h; at 2 µM; stronger effect = higher value
# [2] = HepG2 cytotoxicity, primary screen, cytotoxicity control for P. falciparum antimalarial project, cell-based, ATP luminescence (AID 2303;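 active means inhibition above 50%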;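 further: 0% = DMSO wells and 100% = digitonin-killed cells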); settings: HepG2 viability, 24-48 h, at 10 µM, stronger effect = higher value
# [3] = target: L-lactate dehydrogenase (Plasmodium falciparum (isolate CDC / Honduras)) (UniProt Q27743); test: PfLDH activity inhibition – cell lysate, 3D7 strain, counter-screen for P. falciparum growth inhibition project (AID 2304);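 further: 0% = vehicle and 100% = reference inhibitor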; settings: P. falciparum 3D7 crude extract, LDH APAD/NBT absorbance; at 2 µM; stronger effect = higher value
# Sequence of L-lactate dehydrogenase (Plasmodium falciparum (isolate CDC / Honduras)) (Q27743 whole entry, looked up): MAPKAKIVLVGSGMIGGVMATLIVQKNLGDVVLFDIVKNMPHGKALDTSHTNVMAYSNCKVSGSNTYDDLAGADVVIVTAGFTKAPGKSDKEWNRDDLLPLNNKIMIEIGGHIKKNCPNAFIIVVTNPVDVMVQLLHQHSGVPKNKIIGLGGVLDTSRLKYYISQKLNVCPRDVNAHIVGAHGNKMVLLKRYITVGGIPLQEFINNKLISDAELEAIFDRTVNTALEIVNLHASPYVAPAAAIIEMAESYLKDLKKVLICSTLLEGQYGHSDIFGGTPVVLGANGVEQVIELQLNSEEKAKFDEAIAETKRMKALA
# [4] = inhibition of 3D7 malaria parasite growth – strain 3D7 (AID 2306);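 further: 0% = DMSO wells and 100% = chloroquine plus artemisinin control wells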; settings: P. falciparum 3D7 erythrocytic growth, LDH absorbance, 72 h; at 2 µM; stronger effect = higher value
# [5] = target: Calcium-dependent protein kinase 1 (Plasmodium falciparum (isolate 3D7)) (UniProt P62344); test: PfCDPK1 kinase inhibitors, biochemical, TCAMS library (AID 1159585; cut-off not given, nearly all actives have IC50 up to about 0.98 µM;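 further: inhibitors leave more ATP so luminescence rises with inhibition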); settings: recombinant PfCDPK1, Kinase-Glo ATP depletion luminescence
# Sequence of Calcium-dependent protein kinase 1 (Plasmodium falciparum (isolate 3D7)) (P62344 whole entry, looked up): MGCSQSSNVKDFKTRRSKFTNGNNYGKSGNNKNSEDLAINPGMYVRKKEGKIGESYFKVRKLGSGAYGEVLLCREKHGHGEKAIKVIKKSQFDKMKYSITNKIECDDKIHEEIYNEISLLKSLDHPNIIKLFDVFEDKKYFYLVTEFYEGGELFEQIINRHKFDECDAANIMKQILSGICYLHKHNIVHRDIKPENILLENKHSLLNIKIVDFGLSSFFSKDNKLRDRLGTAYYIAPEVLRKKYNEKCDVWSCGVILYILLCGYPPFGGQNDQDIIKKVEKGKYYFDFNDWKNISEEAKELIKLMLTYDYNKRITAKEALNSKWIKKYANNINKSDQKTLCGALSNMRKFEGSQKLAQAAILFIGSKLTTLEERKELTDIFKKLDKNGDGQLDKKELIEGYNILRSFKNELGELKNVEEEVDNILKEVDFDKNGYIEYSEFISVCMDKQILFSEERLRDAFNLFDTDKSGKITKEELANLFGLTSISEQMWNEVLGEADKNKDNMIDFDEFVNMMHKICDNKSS
# [6] = target: Plasmodium falciparum protein kinase 6 (PK6, PF3D7_1337100) (UniProt Q8IDW1); test: PfPK6 kinase inhibitors, biochemical, TCAMS library (AID 1159586); settings: recombinant PfPK6, Kinase-Glo ATP depletion luminescence
# Sequence of Plasmodium falciparum protein kinase 6 (PK6, PF3D7_1337100) (Q8IDW1 1-305): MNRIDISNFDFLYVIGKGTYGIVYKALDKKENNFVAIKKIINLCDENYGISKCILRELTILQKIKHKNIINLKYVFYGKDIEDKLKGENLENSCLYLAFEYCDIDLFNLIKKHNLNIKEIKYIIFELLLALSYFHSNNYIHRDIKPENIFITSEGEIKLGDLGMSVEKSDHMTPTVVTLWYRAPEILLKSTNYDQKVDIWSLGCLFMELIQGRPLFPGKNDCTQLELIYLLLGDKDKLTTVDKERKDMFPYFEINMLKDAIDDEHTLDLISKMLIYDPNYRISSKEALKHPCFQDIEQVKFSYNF
# [7] = target: Protein kinase 7 (PK7), Plasmodium falciparum 3D7 (PF3D7_0213400) (UniProt Q7YTF7); test: inhibition of Plasmodium PK7 catalytic activity – biochemical, TCAMS antimalarial set, Kinase-Glo luminescence (AID 1159587); settings: recombinant PfPK7, Kinase-Glo ATP depletion luminescence
# Sequence of Protein kinase 7 (PK7), Plasmodium falciparum 3D7 (PF3D7_0213400) (Q7YTF7 1-343): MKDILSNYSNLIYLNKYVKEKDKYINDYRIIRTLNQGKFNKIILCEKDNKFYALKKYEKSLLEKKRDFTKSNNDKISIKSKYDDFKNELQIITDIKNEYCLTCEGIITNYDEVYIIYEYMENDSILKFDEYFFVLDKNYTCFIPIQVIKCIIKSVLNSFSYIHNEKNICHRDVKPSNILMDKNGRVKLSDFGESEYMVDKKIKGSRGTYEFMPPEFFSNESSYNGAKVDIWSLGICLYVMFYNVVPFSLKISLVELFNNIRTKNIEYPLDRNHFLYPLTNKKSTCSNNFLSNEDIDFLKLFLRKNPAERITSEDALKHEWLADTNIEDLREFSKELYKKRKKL
# [8] = target: Calcium-dependent protein kinase 4 (Plasmodium falciparum (isolate 3D7)) (UniProt Q8IBS5); test: PfCDPK4 kinase inhibitors, biochemical, TCAMS library (AID 1159588; cut-off not given, nearly all actives have IC50 up to about 0.91 µM); settings: recombinant PfCDPK4, Kinase-Glo ATP depletion luminescence
# Sequence of Calcium-dependent protein kinase 4 (Plasmodium falciparum (isolate 3D7)) (Q8IBS5 whole entry, looked up): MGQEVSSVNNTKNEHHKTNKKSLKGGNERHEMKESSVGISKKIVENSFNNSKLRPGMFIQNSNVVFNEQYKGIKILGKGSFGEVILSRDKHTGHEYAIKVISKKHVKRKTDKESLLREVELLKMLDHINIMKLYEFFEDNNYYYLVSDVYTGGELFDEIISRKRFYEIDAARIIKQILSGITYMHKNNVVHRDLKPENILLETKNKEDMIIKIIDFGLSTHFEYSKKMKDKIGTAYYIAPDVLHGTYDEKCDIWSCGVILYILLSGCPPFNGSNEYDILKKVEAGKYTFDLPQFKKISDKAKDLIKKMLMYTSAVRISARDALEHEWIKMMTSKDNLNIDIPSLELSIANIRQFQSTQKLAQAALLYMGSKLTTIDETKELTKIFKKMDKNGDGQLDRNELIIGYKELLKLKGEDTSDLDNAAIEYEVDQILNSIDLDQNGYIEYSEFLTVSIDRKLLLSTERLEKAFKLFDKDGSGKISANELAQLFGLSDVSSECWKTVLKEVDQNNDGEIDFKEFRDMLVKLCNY
Compound,growth inhibition [1],inhibition [2],inhibition [3] [%],growth inhibition [4],outcome [5],outcome [6],outcome [7],outcome [8]
CCC(CCON1C(N)=NC(N)=NC1(C)C)c1ccc(Cl)c(Cl)c1 (stereo unspecified),98% (active),68% (active),-7,94% (active),inactive,inactive,inactive,inactive
CC(=O)Nc1nc(C(=O)Nc2ccc(-c3cccc(-c4nc5c(C)cccc5[nH]4)c3)cc2)cs1,73% (active),100% (active),-4,101% (active),inactive,inactive,inactive,inactive
Cc1ccc(-c2ccn(Cc3cccc(OCc4ccccc4)c3)n2)cn1 (tested in a mixture with another compound),64% (active),-4%,0,82% (active),inactive,inactive,inactive,inactive
CN(C)CCC(O)(c1ccc(Br)cc1)c1cccnc1 (stereo unspecified),1%,22%,5,96% (active),inactive,inactive,inactive,inactive
CC(C)(C)c1cc(CN2CCN(Cc3ccccc3)CC2)cc(C(C)(C)C)c1O,0%,9%,0,97% (active),inactive,inactive,inactive,inactive
Cc1ccc(Cn2c(N3CCC(C(=O)NCc4cccs4)CC3)nc3ccccc32)cc1,71% (active),-4%,-1,99% (active),inactive,inactive,inactive,inactive
CN(C)CC(=O)Nc1ccc(-c2ccc3ccnc(N)c3c2)cc1,99% (active),69% (active),2,101% (active),inactive,inactive,inactive,inactive
CCOC(=O)c1ccc(NC(=O)NNC(=O)c2ccc(CCN3CCC(c4nc(COCC(F)(F)F)c(-c5ccc(F)cc5)o4)CC3)cc2)cc1,67% (active),10%,0,103% (active),inactive,inactive,inactive,inactive
N#Cc1ccc(-c2ccc(C(=O)NCCCCN3CCC(c4cc(Br)c5c(c4O)CCCC5)CC3)cc2)cc1,50% (active),93% (active),7,101% (active),inactive,inactive,inactive,inactive
Cc1cccc2[nH]c(-c3ccc(-c4cccc(CNC(C)C)c4)s3)nc12,97% (active),12%,2,100% (active),inactive,inactive,inactive,inactive
CC(C)(C)Oc1ccc(C[C@@H]2NC3(C(=O)N(Cc4ccc(Cl)c(Cl)c4)c4ccccc43)C3C(=O)N(c4ccc(Br)cc4)C(=O)C32)cc1 (stereo partly specified),25%,1%,6,86% (active),inactive,inactive,inactive,inactive
COc1ccc(-c2nonc2NC(=O)c2cccc(C)c2)cc1OC,8%,24%,-1,97% (active),inactive,inactive,inactive,inactive
O=[N+]([O-])c1ccc(-c2ccc(C=NNc3nc(Nc4ccccc4)nc(Nc4ccccc4)n3)o2)cc1,12%,-4%,1,91% (active),inactive,inactive,inactive,inactive
O=C(/C=C/c1ccc(Cl)c(Cl)c1)N1CCC(NCc2ccc3[nH]ccc3c2)CC1,1%,44%,-2,97% (active),inactive,inactive,inactive,inactive
CCCCCCCN(CCCCCCC)CCNc1cc(C)nc2ccccc12,31%,39%,-2,89% (active),inactive,inactive,inactive,inactive
N#Cc1cccc(CNC(=O)c2cccc(Nc3ccnc4ccc(F)cc34)c2)c1,26%,-1%,0,87% (active),inactive,inactive,inactive,inactive
COc1ccc(Nc2nc(C)cc(NCc3ccc(-c4c(C)noc4C)cc3)n2)cc1,50% (active),48%,-5,99% (active),inactive,inactive,inactive,inactive
CCCN(CC1CC1)c1ncc(-c2cccc(CNCCC3CCCN3C)c2)cn1 (stereo unspecified),43%,77% (active),7,98% (active),inactive,inactive,inactive,inactive
OCC(c1ccccc1)n1c(COc2ccc(Cl)cc2)nc2c(OCCCN3CCCCC3)cccc21 (stereo unspecified),68% (active),6%,-7,90% (active),inactive,inactive,inactive,inactive
COCCNc1nc(N2CCC(CNC(=O)c3ccc(-c4ccc(C(=O)N(C)C)cc4C)cc3)CC2)nc2cc(OC)c(OC)cc12,97% (active),12%,3,98% (active),inactive,inactive,inactive,inactive
CC1(C)N=C(N)N=C(N)N1OCc1cc(Cl)cc2c1OCOC2,64% (active),65% (active),-1,95% (active),inactive,inactive,inactive,inactive
Cc1cc(NN=Cc2ccc(F)cc2)c2cc(F)ccc2n1,61% (active),6%,-4,101% (active),inactive,inactive,inactive,inactive
